A number with no mark means an inactive call. No rule for the calls is given here.
The molecules below were run against Pantothenate synthetase (Mycobacterium tuberculosis (strain ATCC 25618 / H37Rv)) (UniProt P9WIL5) (assay: Coupled enzyme confirmation of inhibitors against recombinant Mtb PanC (AID 375;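 also: 0% = full reaction with vehicle and 100% = no enzyme background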)). Conditions: coupled enzyme assay; at 10 µM, stronger effect = higher value.
Sequence of Pantothenate synthetase (Mycobacterium tuberculosis (strain ATCC 25618 / H37Rv)) (P9WIL5 whole entry, looked up): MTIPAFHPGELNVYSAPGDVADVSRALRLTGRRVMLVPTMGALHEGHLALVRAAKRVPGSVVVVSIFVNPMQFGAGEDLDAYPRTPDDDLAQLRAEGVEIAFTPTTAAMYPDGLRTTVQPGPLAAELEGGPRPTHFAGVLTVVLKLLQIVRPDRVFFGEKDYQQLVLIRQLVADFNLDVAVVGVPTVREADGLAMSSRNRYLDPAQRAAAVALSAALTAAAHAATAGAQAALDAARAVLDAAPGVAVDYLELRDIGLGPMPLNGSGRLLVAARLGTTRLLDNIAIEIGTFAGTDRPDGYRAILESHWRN

SMILES	inhibition
CC1(C)O[C@@H]2C[C@H]3[C@@H]4C[C@H](F)C5=CC(=O)CC[C@]5(C)[C@H]4[C@@H](O)C[C@]3(C)[C@]2(C(=O)CO)O1	7%
Cc1cn([C@H]2C=C[C@@H](CO)O2)c(=O)[nH]c1=O	0%
CCOc1ccc(N(CC(=O)OC)S(=O)(=O)c2ccc(OC)c(OC)c2)cc1	0%
CC(=O)Nc1ccc(S(=O)(=O)N2CCSC2c2ccccc2)cc1 (configuration not stated)	7%
Cc1cc(NC(=O)CSc2nccn2-c2ccc(Cl)cc2)no1	0%
O=C(O)C1CCCN(S(=O)(=O)c2ccc(Cl)s2)C1 (configuration not stated)	2%
CCOc1ccccc1Nc1ncnc2ccccc12	6%
CCn1c(=O)n(CC(=O)N(C)Cc2ccccc2)c(=O)c2ccccc21	12%
Cn1cc(-c2nc3ccccc3[nH]2)c2ccccc21	4%
Cc1ccc2nsnc2c1S(=O)(=O)N(Cc1cc2cccc(C)c2[nH]c1=O)CC1CCCO1 (configuration not stated)	0%
CC(=O)Oc1ccc(CCC(C)OC(C)=O)cc1 (configuration not stated)	8%
CCN(CC)CCNC(=O)c1cc(S(C)(=O)=O)ccc1OC	0%
COc1ccc(C2=CC(=O)OC3(CCCCC3)O2)cc1	0%
O=C(Cc1ccccc1)N1CCCC(c2nc(-c3cccs3)no2)C1 (configuration not stated)	0%
Cc1cccc(-n2c(Cc3cc(=O)[nH]c(=O)[nH]3)nnc2SCC(=O)NCc2ccco2)c1	4%
COc1cc(Cl)c(C)cc1NC(=O)COC(=O)c1cnc(C)cn1	0%
Oc1ccc(N2CCN(C(c3cccnc3)c3nnnn3Cc3ccccc3)CC2)cc1 (configuration not stated)	0%
C=CCn1c(=O)n(CCOC)c(=O)c2sc3ccccc3c21	0%
CC1CCCN(S(=O)(=O)c2ccc(C(=O)Nc3nnc(-c4ccccc4Cl)o3)cc2)C1 (configuration not stated)	0%
Cc1ccc(C)c(OCC(O)CN2C(C)CCCC2C)c1 (configuration not stated)	0%
COCc1nnc(NC(=O)c2ccc(NC(C)=O)cc2)s1	2%
O=C(NCC1COc2ccccc2O1)c1ccccc1 (configuration not stated)	2%
